An excerpt weighted towards active compounds, which were near 10% of everything screened.
Pf growth 48h: inhibits P. falciparum growth in the first generation, 48 h. 5.9% of 310,000 active. AID 504832. P. falciparum luciferase growth in erythrocytes, 48 h. Potency, µM (doses to about 28.7 µM), inactives show at the highest dose activity change, negative = inhibition, usual class: inhibitors; note: % is set by controls: 0 for no effect and ±100 for the full control effect
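First compound was added to culture medium, then infected red cells at 0.1% parasitemia and 2% hematocrit (final). After incubation at 37 C under 5% CO2, luciferase detection reagent was dispensed and light output recorded.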
Pf growth 96h: inhibits malaria parasite growth, 96 h | 6.9% of 320,000 active | Potency, µM (top dose mostly 28.7 µM), for the others: at the highest dose activity change, negative = inhibition, hits mostly inhibitors | AID 504834 | P. falciparum luciferase reporter growth, 96 h; note: % is set by controls: 0 for no effect and ±100 for the full control effect
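Parasite growth measured via integrated firefly luciferase reporter in P. falciparum. Infected erythrocytes at 2% hematocrit, 0.05% parasitemia final were treated 96 hours at 37 C under 5% CO2, and luminescence was read.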
NS1 inh: blocks influenza NS1 protein function. Potency, µM (highest dose often 46.1 µM), for the others: at the top dose activity, positive = more growth. 0.4% of 270,000 active. AID 2326; calls by dose curve; note: actives are rising curves; nearly all actives have a fitted effect of over 50% in size
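Recovery from NS1-induced slow growth read by OD600 in budding yeast switched to galactose assay medium (pH 6.0, -URA) at 1:100 dilution. Compound 23 nl per well; the matching strain lacking NS1 serves as control.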
SARS PLP yeast: SARS-CoV PLP inhibition in yeast | S. cerevisiae expressing SARS-CoV PLpro, growth rescue | Potency, µM (doses to about 32.9 µM), for inactives: at the top dose activity, positive = growth rescue, most hits filed as activators | 0.19% of 330,000 active | AID 485353; calls by dose curve; note: 0% is about no effect; nearly all actives have a fitted effect of over 55% in size
* marks the source's active call; other numbers are inactive results. Unless noted, calls come from the whole dose curve; as a rule, active = well fitted inhibition curve with a large enough effect; inconclusive = small, poorly fitted or top-dose-only effect, or another doubt; inactive = no such curve, though single readings can be large or run the other way. Potency is the fitted concentration of half-maximal effect.

Screening CCOC(=O)[C@@H]1[C@H]2COc3ccc(Br)cc3[C@@H]2N2C(=O)N(c3ccc(OC)cc3)C(=O)[C@@]12C returned SARS PLP yeast 6%.
For COc1ccc(CCCc2nnc(SCC(=O)Nc3nc(C)cs3)n2C)cc1C the results were Pf growth 48h 13µM*, NS1 inh 5% and SARS PLP yeast 3%.
`Cc1ccc(C2=NN(CC(=O)NCCN(CC(C)C)CC(C)C)C(=O)CC2)cc1` gave Pf growth 48h -46%, Pf growth 96h 2%, NS1 inh -5% and SARS PLP yeast 2%.
Screening CCOc1ccc(NC(=O)Nc2nc(SCC)ns2)cc1 returned Pf growth 48h 0%, Pf growth 96h 4.1µM*, NS1 inh -14% and SARS PLP yeast 1%.
Screening O=C(O)CN1C(=O)COc2ccc(S(=O)(=O)N3CCCCCC3)cc21 returned Pf growth 48h 26%, Pf growth 96h inconclusive, NS1 inh 1% and SARS PLP yeast 17%.
Cc1ccc(S(=O)(=O)Nc2cccc(C(=O)NCC(c3ccco3)N3CCCC3)c2)cc1F (stereo not drawn) was read as Pf growth 48h inconclusive, Pf growth 96h inconclusive and SARS PLP yeast -13%.
`Cc1ccc(S(C)(=O)=O)cc1C(=O)OCC(=O)N1CCCC1=O` gave Pf growth 48h -2%, Pf growth 96h 20% and SARS PLP yeast 2%.
Screening Cc1cccc(N2C(=NC(=O)c3ccccc3)SC3CS(=O)(=O)CC32)c1 (stereo not drawn) returned Pf growth 48h inconclusive, Pf growth 96h inconclusive, NS1 inh 7% and SARS PLP yeast 31%.
CCN1CC=C2C(C#N)=C(N)C(C#N)(C#N)C(c3cc(Cl)ccc3Cl)C2C1 (stereo not drawn) was read as Pf growth 48h 8.3µM*, Pf growth 96h 0%, NS1 inh 9% and SARS PLP yeast -9%.
For N=c1sc2ccccc2n1CCS (tested in a mixture with another compound) the results were NS1 inh -8%.
CCOc1ccc(N2C(=O)c3cccnc3C2=O)cc1 was read as Pf growth 48h 44%, Pf growth 96h 1.9µM*, NS1 inh -21% and SARS PLP yeast 0%.
Screening CCN1C(=O)c2cccc3c(NC(=O)c4ccc(S(=O)(=O)N5CCOCC5)cc4)ccc1c23 returned Pf growth 48h inconclusive, NS1 inh -3% and SARS PLP yeast 3%.
CCN(CC(=O)Nc1cc(Cl)ccc1C)C(=O)COc1cccc2c1OC(C)(C)C2 was read as Pf growth 48h inconclusive, Pf growth 96h -12%, NS1 inh 0% and SARS PLP yeast 1%.
For COc1cc(C(=O)N(C)CC(=O)Nc2cccc(F)c2)ccc1OCc1ccccc1 the results were Pf growth 48h -4%, Pf growth 96h -25% and SARS PLP yeast 1%.
COc1ccc(S(=O)(=O)N2CCCC2CNC(=O)c2cccc(OC)c2)cc1 (stereo not drawn) was read as Pf growth 48h inconclusive, Pf growth 96h inconclusive and SARS PLP yeast -2%.
For O=C(Nc1ccnn1C1CCN(Cc2cccc(OCCO)c2)CC1)C1CCOC1 (stereo not drawn) the results were Pf growth 48h -9%, Pf growth 96h 5.2µM*, NS1 inh 8% and SARS PLP yeast 2%.
Screening Cc1ccc(C(=O)NCCN2C3=NC[C@H](C(C)C)N3C[C@H]2Cc2ccc(O)cc2)cc1Br returned Pf growth 48h 4.7µM*, Pf growth 96h 2.6µM*, NS1 inh 5% and SARS PLP yeast -1%.
For O=C1CSC(c2cn(-c3ccccc3)nc2-c2cc3ccccc3o2)N1Cc1ccccc1 (stereo not drawn) the results were Pf growth 96h 4.1µM*, NS1 inh 8% and SARS PLP yeast 8%.
For COc1ccc2c(c1)OC[C@H]1[C@H]2N2C(=O)CN(Cc3ccc(Cl)cc3)C(=O)[C@@]2(C)[C@H]1c1ccccc1 the results were Pf growth 48h 2.9µM*, Pf growth 96h inconclusive and SARS PLP yeast -4%.
For Cc1nn(CC(=O)NCCCN2CCCCC2C)c(=O)c2cccn12 (stereo not drawn) the results were Pf growth 48h 28%, Pf growth 96h -6%, NS1 inh 3% and SARS PLP yeast -17%.
Screening COC(=O)N/N=C/c1ccc([N+](=O)[O-])o1 returned Pf growth 48h 13µM*, Pf growth 96h 12µM*, NS1 inh -8% and SARS PLP yeast 5%.
For Cc1ccc(CCNC(=O)CN(C)S(=O)(=O)c2ccc3c(c2)n(C)c(=O)c(=O)n3C)cc1 the results were Pf growth 48h inconclusive, Pf growth 96h 9.3µM*, NS1 inh 2% and SARS PLP yeast 0%.
Screening COCCN(CCOC)C(=O)CCn1c(=O)oc2ccccc21 returned Pf growth 48h -11%, Pf growth 96h 1.2µM*, NS1 inh 2% and SARS PLP yeast -8%.
For Cc1ccc(Nc2nc(NCC3CCCO3)nc(N)c2[N+](=O)[O-])cc1 (stereo not drawn) the results were Pf growth 48h -28%, Pf growth 96h 12µM*, NS1 inh -6% and SARS PLP yeast -17%.
COC(=O)Cn1c(=NC(=O)c2ccc(S(=O)(=O)N3CCc4ccccc4C3)cc2)sc2cc(OC)ccc21 was read as Pf growth 48h inconclusive, Pf growth 96h inconclusive, NS1 inh -3% and SARS PLP yeast -2%.
Cc1cccc(CN2CCc3c(OCC(=O)NCc4ccco4)cccc3C2=O)c1 was read as Pf growth 48h 12µM*, Pf growth 96h 9.3µM*, NS1 inh -21% and SARS PLP yeast -3%.
For Cn1c(=O)c2c(nc(CN3CCN(c4ccccc4)CC3)n2Cc2ccccc2F)n(C)c1=O the results were Pf growth 48h -17%, NS1 inh -7% and SARS PLP yeast 1%.
For CCCCN(C)C(=O)Cn1c(=O)oc2cc(S(=O)(=O)N3CC(C)CC(C)C3)ccc21 (stereo not drawn) the results were Pf growth 48h inconclusive, Pf growth 96h 13µM*, NS1 inh 4% and SARS PLP yeast 0%.
COc1ccc(C2C(C#N)=C(N)N(c3ccccc3)C3=C2C(=O)CCC3)cc1Cn1cc([N+](=O)[O-])cn1 (stereo not drawn) was read as Pf growth 48h 8.3µM*, Pf growth 96h 15µM*, NS1 inh 23% and SARS PLP yeast -20%.
For Cn1c(=O)c2c(ncn2Cc2ccc(Cl)c(Cl)c2)n(C)c1=O the results were Pf growth 48h -18%, Pf growth 96h 8%, NS1 inh -10% and SARS PLP yeast 4%.
Screening COc1ccc(C(=O)NC(=S)NC(C)(C)C)cc1Br returned Pf growth 48h inconclusive, Pf growth 96h 5.2µM*, NS1 inh -10% and SARS PLP yeast inconclusive.
Cc1ccn2c(c1)nc(=O)c1cc(S(=O)(=O)N3CCOCC3)ccc12 was read as Pf growth 48h inconclusive, Pf growth 96h inconclusive, NS1 inh -10% and SARS PLP yeast -4%.
Screening COC(=O)c1[nH]c2ccc(C)cc2c1NC(=O)CN1CCC(C)CC1 returned Pf growth 48h -18%, Pf growth 96h inconclusive, NS1 inh 0% and SARS PLP yeast 1%.
For COc1ccc(/C=C/C(=O)c2c(O)ccc3c(C)cc(=O)oc23)cc1 the results were Pf growth 48h 10µM*, Pf growth 96h inactive, NS1 inh 6% and SARS PLP yeast 27%.
For Cn1cnnc1SCC(=O)NNC(=O)c1ccc([N+](=O)[O-])cc1 the results were SARS PLP yeast 17%.

High-throughput results deposited in PubChem BioAssay by National Center for Advancing Translational Sciences (NCATS).
